What all share (assay): DAPPL (digital affinity profiling via proximity ligation, sequencing); 10 mM Tris-HCl pH 7.5, 50 mM NaCl, 1 mM DTT, 4% glycerol, room temperature, 30 min; GST-TFs on glutathione beads, 16-mer random dsDNA library, 0.1% formaldehyde crosslink after washing; high values mean tight binding
The target of one assay is T1, FEV (Homo sapiens, UniProt Q99581 1-238).
T1 sequence: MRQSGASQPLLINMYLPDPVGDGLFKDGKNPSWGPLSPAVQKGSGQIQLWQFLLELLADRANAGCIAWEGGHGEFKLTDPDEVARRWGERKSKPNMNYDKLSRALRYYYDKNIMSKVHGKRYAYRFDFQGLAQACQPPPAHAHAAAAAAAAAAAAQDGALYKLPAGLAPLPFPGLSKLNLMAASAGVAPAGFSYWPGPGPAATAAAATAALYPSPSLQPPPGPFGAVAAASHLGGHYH
To be noted: protein: recombinant; tags: N-terminal GST; dsDNA, one strand shown. In a few lines: (§1)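 Sequencing on an Illumina NextSeq500 followed washing, crosslinking with 0.1% formaldehyde, proximity ligation (BsaI/T4 ligase, 1 h, 37 °C) and PCR amplification of pools that had been incubated for 30 min at room temperature with 200 nmole of a random double-stranded 16-mer DNA library in Tris/NaCl/DTT/glycerol buffer. Each pool held DNA-barcoded human transcription factors, expressed in yeast as GST fusions and captured on glutathione beads, plus a tag-only sample. Binding signal is a hexamer's read frequency for a factor divided by its frequency in the tag-only sample.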

A further assay has as its target ETV5 (Homo sapiens, UniProt P41161 1-510). To be noted: protein: recombinant; tags: N-terminal GST; dsDNA, one strand shown. In a few lines:
as §1

The target of a further assay is HSF1 (Homo sapiens, UniProt Q00613 1-529). The settings on record: protein: recombinant; tags: N-terminal GST; chain copies: 3; dsDNA, one strand shown. In a few lines:
as §1

The next assay concerns the target T2, SPIC (Homo sapiens, UniProt Q8N5J4 1-248).
T2 sequence: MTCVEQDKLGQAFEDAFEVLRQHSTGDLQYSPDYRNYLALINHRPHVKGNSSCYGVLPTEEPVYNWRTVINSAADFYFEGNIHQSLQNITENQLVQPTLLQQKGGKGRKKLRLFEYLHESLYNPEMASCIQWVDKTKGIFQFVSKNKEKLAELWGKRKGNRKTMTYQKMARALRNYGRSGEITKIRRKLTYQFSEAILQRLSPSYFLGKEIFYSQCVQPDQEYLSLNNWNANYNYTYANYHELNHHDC
To be noted: protein: recombinant; tags: N-terminal GST; dsDNA, one strand shown. In short, it runs like this: as §1

The target of another assay is ELF4 (Homo sapiens, UniProt Q99607 1-663). The settings on record: protein: recombinant; tags: N-terminal GST; dsDNA, one strand shown. In short, it runs like this: as §1
Sequence of ELF4 (Q99607 whole entry): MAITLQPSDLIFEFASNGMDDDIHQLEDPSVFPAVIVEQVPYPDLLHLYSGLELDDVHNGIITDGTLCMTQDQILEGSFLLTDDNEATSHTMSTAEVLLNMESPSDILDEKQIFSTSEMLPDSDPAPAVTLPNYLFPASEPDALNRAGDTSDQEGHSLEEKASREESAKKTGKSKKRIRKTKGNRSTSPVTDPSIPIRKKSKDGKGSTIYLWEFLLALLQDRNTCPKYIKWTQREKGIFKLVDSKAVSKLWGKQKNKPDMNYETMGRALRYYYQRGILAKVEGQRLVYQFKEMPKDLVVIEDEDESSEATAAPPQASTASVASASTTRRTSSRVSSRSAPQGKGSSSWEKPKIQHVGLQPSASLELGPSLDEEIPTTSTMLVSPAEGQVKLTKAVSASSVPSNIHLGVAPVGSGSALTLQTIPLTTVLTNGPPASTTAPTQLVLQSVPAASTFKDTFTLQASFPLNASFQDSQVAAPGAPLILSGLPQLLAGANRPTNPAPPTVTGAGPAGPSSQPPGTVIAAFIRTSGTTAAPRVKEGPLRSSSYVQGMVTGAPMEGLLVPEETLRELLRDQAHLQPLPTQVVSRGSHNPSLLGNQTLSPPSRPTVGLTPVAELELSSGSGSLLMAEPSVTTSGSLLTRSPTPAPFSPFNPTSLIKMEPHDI
The next assay addresses T3, ELK4 (Homo sapiens, UniProt P28324-2 1-405).
T3 sequence: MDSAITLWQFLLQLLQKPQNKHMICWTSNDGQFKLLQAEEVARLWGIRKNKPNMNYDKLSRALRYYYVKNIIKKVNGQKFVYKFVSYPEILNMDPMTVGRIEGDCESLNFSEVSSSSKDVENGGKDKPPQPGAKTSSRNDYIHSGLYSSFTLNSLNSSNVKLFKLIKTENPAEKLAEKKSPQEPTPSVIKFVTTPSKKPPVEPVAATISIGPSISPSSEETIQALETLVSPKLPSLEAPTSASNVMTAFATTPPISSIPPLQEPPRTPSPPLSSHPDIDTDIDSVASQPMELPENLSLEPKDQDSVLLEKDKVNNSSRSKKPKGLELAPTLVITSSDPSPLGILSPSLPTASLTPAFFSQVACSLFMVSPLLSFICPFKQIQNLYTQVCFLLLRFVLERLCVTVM
To be noted: protein: recombinant; tags: N-terminal GST; dsDNA, one strand shown. In a few lines:
as §1

The target in a further assay is T4, ETV2 (Homo sapiens, UniProt O00321 1-342).
T4 sequence: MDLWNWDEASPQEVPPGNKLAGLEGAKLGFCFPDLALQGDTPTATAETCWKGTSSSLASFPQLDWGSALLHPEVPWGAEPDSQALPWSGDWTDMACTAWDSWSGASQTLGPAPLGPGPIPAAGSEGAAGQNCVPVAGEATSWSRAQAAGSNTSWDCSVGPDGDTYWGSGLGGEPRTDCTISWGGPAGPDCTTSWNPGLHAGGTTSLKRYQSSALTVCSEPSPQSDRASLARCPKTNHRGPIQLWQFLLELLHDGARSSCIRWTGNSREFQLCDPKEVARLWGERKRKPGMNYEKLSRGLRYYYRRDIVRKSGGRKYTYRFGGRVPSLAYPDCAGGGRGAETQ
To be noted: protein: recombinant; tags: N-terminal GST; dsDNA, one strand shown. In a few lines:
as §1

In a further assay the target is T5, ELF3 (Homo sapiens, UniProt P78545 1-371).
T5 sequence: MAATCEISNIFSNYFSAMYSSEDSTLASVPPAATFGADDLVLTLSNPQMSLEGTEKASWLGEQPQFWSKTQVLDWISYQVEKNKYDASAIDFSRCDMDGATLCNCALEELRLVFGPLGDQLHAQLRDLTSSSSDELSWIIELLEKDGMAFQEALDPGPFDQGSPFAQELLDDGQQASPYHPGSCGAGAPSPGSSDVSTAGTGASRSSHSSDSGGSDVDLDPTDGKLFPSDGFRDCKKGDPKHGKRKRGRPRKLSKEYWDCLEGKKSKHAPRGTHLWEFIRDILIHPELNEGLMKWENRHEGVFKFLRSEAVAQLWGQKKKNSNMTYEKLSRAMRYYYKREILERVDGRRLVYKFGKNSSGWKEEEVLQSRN
To be noted: protein: recombinant; tags: N-terminal GST; dsDNA, one strand shown. In short, it runs like this: as §1

The next assay concerns the target CRX (Homo sapiens, UniProt O43186 1-299). The settings on record: protein: recombinant; tags: N-terminal GST; dsDNA, one strand shown. In a few lines: as §1
A further assay has as its target ETV1 (Homo sapiens, UniProt P50549 1-477). The settings on record: protein: recombinant; tags: N-terminal GST; dsDNA, one strand shown. In short, it runs like this:
as §1

The target of a further assay is T6, ERF (Homo sapiens, UniProt P50548 1-548).
T6 sequence: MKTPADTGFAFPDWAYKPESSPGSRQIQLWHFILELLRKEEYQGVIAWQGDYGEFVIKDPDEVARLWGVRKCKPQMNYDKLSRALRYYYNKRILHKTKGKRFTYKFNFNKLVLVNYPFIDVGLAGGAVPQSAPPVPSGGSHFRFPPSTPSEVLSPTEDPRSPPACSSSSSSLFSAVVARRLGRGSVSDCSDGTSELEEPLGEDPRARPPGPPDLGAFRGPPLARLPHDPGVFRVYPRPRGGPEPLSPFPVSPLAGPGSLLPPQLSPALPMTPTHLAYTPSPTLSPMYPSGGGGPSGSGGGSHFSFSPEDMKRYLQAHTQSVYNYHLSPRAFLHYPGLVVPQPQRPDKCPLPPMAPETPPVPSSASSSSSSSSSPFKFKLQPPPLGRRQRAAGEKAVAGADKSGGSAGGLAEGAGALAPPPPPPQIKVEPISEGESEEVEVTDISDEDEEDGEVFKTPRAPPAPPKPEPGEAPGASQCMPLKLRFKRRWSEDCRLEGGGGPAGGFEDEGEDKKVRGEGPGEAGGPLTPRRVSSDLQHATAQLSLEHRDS
The settings on record: protein: recombinant; tags: N-terminal GST; dsDNA, one strand shown. In short, it runs like this:
as §1

In a further assay the target is T7, ETV3L (Homo sapiens, UniProt Q6ZN32 1-361).
T7 sequence: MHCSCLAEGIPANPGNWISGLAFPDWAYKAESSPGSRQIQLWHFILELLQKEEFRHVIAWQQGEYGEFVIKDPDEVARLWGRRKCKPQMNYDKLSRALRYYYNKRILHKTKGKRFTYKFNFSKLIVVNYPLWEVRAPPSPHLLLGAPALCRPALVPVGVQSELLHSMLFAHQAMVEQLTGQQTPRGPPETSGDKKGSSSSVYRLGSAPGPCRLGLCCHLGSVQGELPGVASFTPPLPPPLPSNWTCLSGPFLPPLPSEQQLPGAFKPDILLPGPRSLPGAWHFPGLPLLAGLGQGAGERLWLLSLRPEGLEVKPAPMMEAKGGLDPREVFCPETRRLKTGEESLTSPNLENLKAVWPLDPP
To be noted: protein: recombinant; tags: N-terminal GST; dsDNA, one strand shown. In a few lines:
as §1

For the next assay, the target named is T8, ETS2 (Homo sapiens, UniProt P15036 1-469).
T8 sequence: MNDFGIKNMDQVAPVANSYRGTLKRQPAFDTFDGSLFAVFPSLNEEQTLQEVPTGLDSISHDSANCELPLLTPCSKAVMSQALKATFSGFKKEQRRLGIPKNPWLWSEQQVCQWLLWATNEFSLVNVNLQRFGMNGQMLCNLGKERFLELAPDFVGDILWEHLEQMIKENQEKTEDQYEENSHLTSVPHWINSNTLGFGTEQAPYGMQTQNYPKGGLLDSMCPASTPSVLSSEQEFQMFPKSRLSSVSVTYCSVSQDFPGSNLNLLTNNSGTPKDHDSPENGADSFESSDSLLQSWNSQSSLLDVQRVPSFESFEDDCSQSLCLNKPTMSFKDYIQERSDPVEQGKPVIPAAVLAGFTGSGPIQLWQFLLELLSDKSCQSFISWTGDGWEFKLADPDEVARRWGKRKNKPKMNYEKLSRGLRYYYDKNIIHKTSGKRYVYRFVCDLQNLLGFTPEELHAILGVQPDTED
To be noted: protein: recombinant; tags: N-terminal GST; dsDNA, one strand shown. In a few lines: as §1

For a further assay, the target named is T9, SPDEF (Homo sapiens, UniProt O95238 1-335).
T9 sequence: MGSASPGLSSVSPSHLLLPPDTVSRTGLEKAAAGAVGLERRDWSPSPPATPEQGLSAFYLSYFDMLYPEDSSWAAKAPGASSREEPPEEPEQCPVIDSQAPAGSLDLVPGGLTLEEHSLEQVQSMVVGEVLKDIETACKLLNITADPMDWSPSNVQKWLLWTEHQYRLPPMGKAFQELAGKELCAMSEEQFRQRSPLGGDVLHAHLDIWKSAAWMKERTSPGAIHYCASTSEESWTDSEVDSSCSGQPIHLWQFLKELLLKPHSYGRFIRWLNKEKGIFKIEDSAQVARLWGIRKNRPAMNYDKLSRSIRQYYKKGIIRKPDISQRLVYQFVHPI
To be noted: protein: recombinant; tags: N-terminal GST; dsDNA, one strand shown. In short, it runs like this:
as §1

Another assay addresses T10, ETV7 (Homo sapiens, UniProt Q9Y603 1-341).
T10 sequence: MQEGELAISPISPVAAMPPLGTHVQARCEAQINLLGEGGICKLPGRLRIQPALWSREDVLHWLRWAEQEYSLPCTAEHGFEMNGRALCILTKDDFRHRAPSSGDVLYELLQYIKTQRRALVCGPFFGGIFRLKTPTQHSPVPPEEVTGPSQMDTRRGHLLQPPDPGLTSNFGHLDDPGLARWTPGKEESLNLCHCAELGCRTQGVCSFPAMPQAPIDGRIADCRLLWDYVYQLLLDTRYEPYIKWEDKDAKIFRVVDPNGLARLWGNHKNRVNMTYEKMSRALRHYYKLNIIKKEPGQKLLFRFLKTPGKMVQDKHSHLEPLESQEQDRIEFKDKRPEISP
To be noted: protein: recombinant; tags: N-terminal GST; dsDNA, one strand shown. In short, it runs like this: as §1

For another assay, the target named is T11, ELF5 (Homo sapiens, UniProt Q9UKW6-2 1-255).
T11 sequence: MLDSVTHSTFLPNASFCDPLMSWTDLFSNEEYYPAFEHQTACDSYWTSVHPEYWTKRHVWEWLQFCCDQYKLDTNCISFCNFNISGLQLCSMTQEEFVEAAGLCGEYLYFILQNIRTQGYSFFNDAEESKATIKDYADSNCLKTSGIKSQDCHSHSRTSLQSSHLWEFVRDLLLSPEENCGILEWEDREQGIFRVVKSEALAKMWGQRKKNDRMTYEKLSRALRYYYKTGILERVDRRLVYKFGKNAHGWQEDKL
To be noted: protein: recombinant; tags: N-terminal GST; dsDNA, one strand shown. In short, it runs like this: as §1

For a further assay, the target named is T12, ETV3 (Homo sapiens, UniProt P41162-2 1-143).
T12 sequence: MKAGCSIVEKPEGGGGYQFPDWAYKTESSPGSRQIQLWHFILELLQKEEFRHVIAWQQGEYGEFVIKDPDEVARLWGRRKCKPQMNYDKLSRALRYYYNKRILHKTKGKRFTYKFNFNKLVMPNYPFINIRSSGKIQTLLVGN
To be noted: protein: recombinant; tags: N-terminal GST; dsDNA, one strand shown. In short, it runs like this:
as §1

Another assay deals with ETV6 (Homo sapiens, UniProt P41212 1-452). The settings on record: protein: recombinant; tags: N-terminal GST; dsDNA, one strand shown. In short, it runs like this: as §1
Sequence of ETV6 (P41212 whole entry): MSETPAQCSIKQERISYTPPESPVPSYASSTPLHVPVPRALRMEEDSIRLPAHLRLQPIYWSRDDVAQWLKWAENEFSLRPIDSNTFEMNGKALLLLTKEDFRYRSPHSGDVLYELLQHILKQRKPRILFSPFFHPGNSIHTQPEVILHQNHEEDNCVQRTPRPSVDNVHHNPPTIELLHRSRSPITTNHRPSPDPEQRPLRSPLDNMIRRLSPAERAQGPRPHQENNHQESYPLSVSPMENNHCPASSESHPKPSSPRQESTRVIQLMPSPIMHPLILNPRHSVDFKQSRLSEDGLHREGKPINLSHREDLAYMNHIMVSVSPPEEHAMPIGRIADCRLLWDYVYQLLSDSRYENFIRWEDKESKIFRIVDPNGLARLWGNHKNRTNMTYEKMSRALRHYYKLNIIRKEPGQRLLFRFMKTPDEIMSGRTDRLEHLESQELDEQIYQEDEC

Sequence of ETV1 (P50549 whole entry): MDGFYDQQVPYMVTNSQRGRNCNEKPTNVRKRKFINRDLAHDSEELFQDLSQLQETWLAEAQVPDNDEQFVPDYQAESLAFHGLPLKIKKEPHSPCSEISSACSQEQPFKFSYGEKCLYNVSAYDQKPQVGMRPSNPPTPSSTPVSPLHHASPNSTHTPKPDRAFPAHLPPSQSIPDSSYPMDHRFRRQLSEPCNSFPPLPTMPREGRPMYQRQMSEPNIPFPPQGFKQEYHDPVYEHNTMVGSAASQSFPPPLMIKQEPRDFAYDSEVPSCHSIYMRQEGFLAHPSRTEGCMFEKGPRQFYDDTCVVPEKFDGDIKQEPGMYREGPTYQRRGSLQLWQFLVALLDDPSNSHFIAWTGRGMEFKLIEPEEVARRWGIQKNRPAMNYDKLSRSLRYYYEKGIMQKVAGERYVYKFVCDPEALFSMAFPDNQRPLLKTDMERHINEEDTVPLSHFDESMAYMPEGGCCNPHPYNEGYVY
Sequence of ETV5 (P41161 whole entry): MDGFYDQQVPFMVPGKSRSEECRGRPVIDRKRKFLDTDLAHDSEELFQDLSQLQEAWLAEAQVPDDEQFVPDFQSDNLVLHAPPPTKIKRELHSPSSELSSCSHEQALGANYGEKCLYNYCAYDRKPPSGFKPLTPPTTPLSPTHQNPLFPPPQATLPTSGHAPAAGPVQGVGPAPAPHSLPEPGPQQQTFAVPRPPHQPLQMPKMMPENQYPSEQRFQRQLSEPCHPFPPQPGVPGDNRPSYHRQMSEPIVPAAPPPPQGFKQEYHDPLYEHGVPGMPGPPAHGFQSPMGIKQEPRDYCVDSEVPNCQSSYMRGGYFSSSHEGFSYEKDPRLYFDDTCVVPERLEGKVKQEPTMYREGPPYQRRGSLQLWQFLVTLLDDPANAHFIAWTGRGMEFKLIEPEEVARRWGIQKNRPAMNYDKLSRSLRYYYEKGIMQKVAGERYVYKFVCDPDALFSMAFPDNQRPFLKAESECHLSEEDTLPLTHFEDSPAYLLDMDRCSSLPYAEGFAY
Sequence of CRX (O43186 whole entry): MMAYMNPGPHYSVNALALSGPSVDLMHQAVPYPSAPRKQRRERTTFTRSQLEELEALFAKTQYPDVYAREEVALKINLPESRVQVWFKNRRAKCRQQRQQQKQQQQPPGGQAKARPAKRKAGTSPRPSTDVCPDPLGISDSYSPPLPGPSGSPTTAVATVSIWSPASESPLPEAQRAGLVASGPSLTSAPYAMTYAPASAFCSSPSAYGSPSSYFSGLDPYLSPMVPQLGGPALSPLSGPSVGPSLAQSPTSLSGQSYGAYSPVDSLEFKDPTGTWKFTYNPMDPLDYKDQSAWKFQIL
Sequence of HSF1 (Q00613 whole entry): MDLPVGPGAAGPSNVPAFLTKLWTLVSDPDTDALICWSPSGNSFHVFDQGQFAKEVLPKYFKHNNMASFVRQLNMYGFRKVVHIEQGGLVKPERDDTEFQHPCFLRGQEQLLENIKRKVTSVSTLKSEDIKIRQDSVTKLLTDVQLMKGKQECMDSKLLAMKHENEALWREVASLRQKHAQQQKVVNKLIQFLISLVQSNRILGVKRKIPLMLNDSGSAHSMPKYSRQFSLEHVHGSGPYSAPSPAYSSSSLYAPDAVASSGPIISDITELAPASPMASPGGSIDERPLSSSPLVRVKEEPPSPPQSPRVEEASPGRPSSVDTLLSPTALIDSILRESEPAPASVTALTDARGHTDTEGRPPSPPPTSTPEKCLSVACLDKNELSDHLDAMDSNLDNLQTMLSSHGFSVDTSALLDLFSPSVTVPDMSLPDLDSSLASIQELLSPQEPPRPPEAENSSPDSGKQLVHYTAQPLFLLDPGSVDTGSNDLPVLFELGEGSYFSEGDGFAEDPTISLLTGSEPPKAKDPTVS

With CTTTTC, the binding signal in the assay with FEV was 1.39 fold enrichment (6-mer frequency, TF over GST control); in the assay with ETV5 it was 1.44 fold enrichment (6-mer frequency, TF over GST control); with HSF1 it was 1.5 fold enrichment (6-mer frequency, TF over GST control); with SPIC it was 1.45 fold enrichment (6-mer frequency, TF over GST control); with ELF4 it was 1.43 fold enrichment (6-mer frequency, TF over GST control); with ELK4, 1.49 fold enrichment (6-mer frequency, TF over GST control). For the same sequence, the binding signal with ETV2 is 1.48 fold enrichment (6-mer frequency, TF over GST control); with ELF3, 1.48 fold enrichment (6-mer frequency, TF over GST control); with CRX, 1.25 fold enrichment (6-mer frequency, TF over GST control); in the assay with ETV1, 1.4 fold enrichment (6-mer frequency, TF over GST control); with ERF, 1.33 fold enrichment (6-mer frequency, TF over GST control); in the assay with ETV3L it was 1.48 fold enrichment (6-mer frequency, TF over GST control). Moreover, the binding signal with ETS2 is 1.33 fold enrichment (6-mer frequency, TF over GST control); in the assay with SPDEF, 1.49 fold enrichment (6-mer frequency, TF over GST control); with ETV7 it was 1.49 fold enrichment (6-mer frequency, TF over GST control); with ELF5, 1.58 fold enrichment (6-mer frequency, TF over GST control); with ETV3, 1.69 fold enrichment (6-mer frequency, TF over GST control); in the assay with ETV6, 1.57 fold enrichment (6-mer frequency, TF over GST control).
